Compounds with a hit are over-represented: about 11% of the library has one in this group of screens.
ALOX12 inhib – inhibitors of human 12-lipoxygenase (ALOX12). Potency, µM (titrated, usually from 57.1 µM), for inactives: top-dose activity change, negative = inhibition, hits mostly inhibitors. hit rate 0.12% among 150,000. AID 1452. P18054. purified 12-hLO, xylenol orange hydroperoxide absorbance; also: potency is read from the fitted curve at half-maximal effect; nearly all actives have a fitted effect of over 55% in size
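150 nM 12hLO, 25 mM Hepes pH 7.0 + 0.01% Triton X-100; cpd preinc 15 min RT; 40 uM arachidonic acid, 30 min RT; Fe-XO 30 min; A573/A405 ratio as read-out.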
PNC assembly inh – perinucleolar compartment assembly inhibition. PC3M PTB-GFP, PNC prevalence imaging, 16 h; active compounds read low. activity change (PNC), negative = inhibition, % at 10 µM. hit rate 3.1% among 140,000. AID 2417;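 active = readout at or below -70, meaning at least 70% loss of cells showing the perinucleolar compartment, a nuclear body marking cancer cells; inconclusive = readout between -30 and a set limit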;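 also: plate controls were DMSO wells for no effect and camptothecin positive control wells for full effect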
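Compounds are pinned in duplicate onto adhered PC3M cells stably expressing GFP-tagged PTB and incubated 16 h at 37 C. Cells are then fixed, nuclei stained with Hoechst, and PNC-positive cells counted.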
HPGD inh – inhibitors of human 15-hydroxyprostaglandin dehydrogenase (HPGD); purified HPGD, NADH fluorescence kinetic, PGE2 substrate; Potency, µM, without a hit: top-dose activity change, negative = inhibition, actives largely listed as inhibitors; hit rate 4.3% among 150,000; active = well fitted inhibition curve with a large enough effect, not every such curve was filed as active; inconclusive = small, poorly fitted or top-dose-only effect, or another doubt; inactive = no such curve, though single readings can be large or run the other way; also: potency is read from the fitted curve at half-maximal effect
Target sequence (P15428 whole entry, looked up): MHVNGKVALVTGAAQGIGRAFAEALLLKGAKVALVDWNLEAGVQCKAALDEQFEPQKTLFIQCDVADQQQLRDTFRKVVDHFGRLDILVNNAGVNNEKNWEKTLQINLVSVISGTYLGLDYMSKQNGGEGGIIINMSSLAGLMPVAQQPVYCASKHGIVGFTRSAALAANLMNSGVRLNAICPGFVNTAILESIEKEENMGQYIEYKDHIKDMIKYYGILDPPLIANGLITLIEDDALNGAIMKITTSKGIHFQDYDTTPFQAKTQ
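20 nM HPGD preincubated 15 min at room temperature with compound in 50 mM Tris-HCl pH 8, 0.01% Tween 20. Started with 1 mM NAD+ and 30 uM prostaglandin E2; NADH fluorescence (360/450 nm) read 5 times over 30-s intervals, last minus first.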
IMPase inh – IMPase inhibition in cells; CHO-M1 cells, IP1 accumulation, HTRF TR-FRET ratio; inhibition (IP1 accumulation), % at 46.1 µM; 120,000 tested, under 10 active; active = well fitted curve in the direction sought with a large enough effect in the signal ratio, not every such curve was filed as active; inconclusive = small, poorly fitted or top-dose-only effect, or a change in a side signal; inactive = no such curve, though single readings can be large or run the other way; the % refers to the signal ratio;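 also: cells stimulated with carbachol in lithium chloride buffer; plate controls were DMSO basal wells for no effect and reference inhibitor wells for full effect; higher means more IMPase inhibition seen as more IP1 and lower FRET ratio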
Target sequence (P97697 whole entry, looked up): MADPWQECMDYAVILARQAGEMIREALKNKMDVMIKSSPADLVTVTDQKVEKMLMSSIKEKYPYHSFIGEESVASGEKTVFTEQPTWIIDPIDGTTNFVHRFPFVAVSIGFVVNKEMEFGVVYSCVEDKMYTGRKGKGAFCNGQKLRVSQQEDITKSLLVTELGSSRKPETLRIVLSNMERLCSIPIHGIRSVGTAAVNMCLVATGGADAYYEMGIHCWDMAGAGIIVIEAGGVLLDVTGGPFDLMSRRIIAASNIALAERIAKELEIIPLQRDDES
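CHO-M1, 2000 cells/well, cultured 16–30 h; cpd up to 46 uM; carbachol (50 uM solution, stimulation buffer w/ 50 mM LiCl, pH 7.4), 30 min 37C; IP-One TR-FRET, 10 min RT; Ex 320/Em 665, 620; Hill-fit AC50.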
ALDH1A1 inh – inhibitors of human aldehyde dehydrogenase 1A1; P00352; Purified ALDH1A1, NADH fluorescence, propionaldehyde substrate; Potency, µM (highest dose often 75.3 µM), for inactives: at the top dose activity, negative = inhibition, actives largely listed as inhibitors; hit rate 7.3% among 220,000; AID 1030; active = well fitted inhibition curve with a large enough effect, not every such curve was filed as active; inconclusive = small, poorly fitted or top-dose-only effect, or another doubt; inactive = no such curve, though single readings can be large or run the other way;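 also: potency is read from the fitted curve at half-maximal effect; plate controls were no enzyme wells and a reference inhibitor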
IMPase Li cell – IMPase inhibition in cells with lithium potentiation; AID 1457; hit rate 0.35% among 210,000; CHO-M1 cells, IP1 TR-FRET (IP-One), carbachol + lithium; Potency, µM (highest dose often 59.4 µM), inactives show top-dose activity, negative = IMPase inhibition, hits mostly inhibitors;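 also: IP1 builds up when IMPase is blocked and the TR-FRET signal falls; potency is read from the fitted curve at half-maximal effect; plate controls were basal vehicle for no effect and high inhibitor control for full effect; nearly all actives have a fitted effect of over 50% in size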
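Concentration–response in CHO-M1 cells, lithium-potentiated; 30 min at 37C. IP1 detected by competitive TR-FRET after 10 min lysis at RT. Hill-fitted AC50.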
The depositor's hits bear a star; ? = inconclusive; · = no result shown; [ ] = remark or other dose. Unless noted, calls follow the shape of the dose curve; as a rule, active = well fitted curve in the direction sought with a large enough effect; inconclusive = small, poorly fitted or top-dose-only effect, or another doubt; inactive = no such curve, though single readings can be large; an effect the other way counts as inactive or inconclusive. Unless noted, % is scaled to controls: 0 for no effect and ±100 for the full control effect.

SMILES	ALOX12 inhib	PNC assembly inh	HPGD inh	IMPase inh	ALDH1A1 inh	IMPase Li cell
CC(=O)OCC#CCSc1nnc(-c2cccc(Br)c2)o1	·	·	·	5.6	·	·
O=C(O)CCCC[C@H]1CCSS1	-5.9%	·	·	-1.7	·	·
O=C1CN(CC(=O)Nc2cccc(Cl)c2Cl)c2ccccc2N1	·	·	·	·	3.98µM*	11.0%
Cc1cnc(C(=O)Nc2ccc(N3CCCCC3)cc2)cn1	·	·	·	·	2.3%	-3.2%
N#CC(=C=[N-])c1nc2ccccc2nc1-[n+]1cccc(NC(=O)c2ccc(F)cc2)c1	·	·	·	·	-8.5%	·
Cc1cc(C)c(OCCCCN(C)C)c(Br)c1	·	·	·	·	22.4µM*	17.1%
NCCOC[C@H](N)C(=O)O	1.3%[11.4 µM]	·	0.8%	·	12.3%[13.5 µM]	-9.7%
Cn1c(=O)c2c(nc(CN3CCOCC3)n2CCc2ccccc2)n(C)c1=O	-5.6%	21.1	-4.7%	0.4	7.08µM*	-7.7%[38.3 µM]
O=C1CN(C(=O)CNCc2ccc(Cl)cc2)c2ccccc2N1	·	·	·	·	12.6µM*	·
Cn1cccc1C(=O)N1CCC[C@@]2(CCN(c3ccccc3)C2)C1	-13.4%	·	-11.1%	·	?	0.1%
CCOc1ccccc1NC=C1C(=O)OC(C)(C)OC1=O	-0.2%	60.6	-23.6%	4.2	2.24µM*	-9.4%[38.3 µM]
O=C(O)c1ccccc1C(c1ccc(O)cc1)c1ccc(O)cc1	0.9%	·	2.5%	·	28.2µM*	-17.1%
N#Cc1c(NC(=O)C(F)(F)F)sc2c3c(=O)c4ccccc4c(=O)c=3oc3ccccc3c12	-5.6%[11.4 µM]	·	-17.5%	·	-19.2%[13.5 µM]	22.6%
Cc1nn(CC(O)c2ccccc2)c(C)c1Br (configuration not stated)	1.3%	31.2	-2.9%	3.9	17.8µM*	-7.3%[38.3 µM]
COc1cc(CNn2c(C)n[nH]c2=S)cc(Br)c1OCc1ccc(F)cc1	-16.0%	72.4	15.8µM*	·	28.2µM*	20.8%
O=C(Nc1ccc(N2CCCC2)c(Cl)c1)c1ccc([N+](=O)[O-])cc1	3.4%	6.1	-7.2%	·	5.2%	-1.4%
CCN1C(=O)CSc2ccc(C(=O)NC3CCCCC3)cc21	-5.9%	?	-3.8%	-4.0	12.6µM*	-2.5%[38.3 µM]
O=C(CSc1ccc(-c2ccco2)nn1)c1ccc(F)cc1	-6.7%	-21.9	?	1.8	3.16µM*	8.0%
COC(=O)c1cc(NC(=O)c2ccc(OC)cc2)c(=O)oc1C	·	·	·	·	1.7%	8.9%
COc1ccccc1CNCc1cccc(Oc2ccccc2)c1	·	·	·	·	?	12.9%
S=c1nc[nH]c2nc[nH]c12	-1.4%	·	?	·	7.94µM*	10.6%
C=CCn1c(SCC(=O)C(C)(C)C)nnc1-c1cccs1	0.2%	5.1	14.1µM*	8.3	12.6µM*	-5.9%[38.3 µM]
CCOC(=O)c1c(C)[nH]c(C(=O)CSc2nc(C)cc(C)n2)c1C	-0.7%	6.2	-1.1%	·	15.8µM*	1.2%
COc1ccccc1CN1CC[C@@]2(CCCN(C(=O)c3c(C)noc3C)C2)C1	-0.9%	·	-13.6%	·	-3.6%	-1.0%
O=C(Nc1cccc(F)c1)N1CC2(CCN(C(=O)c3cccc(F)c3)CC2)C1	1.4%	·	-3.8%	·	-11.2%	5.8%
SMILES	ALOX12 inhib	PNC assembly inh	HPGD inh	IMPase inh	ALDH1A1 inh	IMPase Li cell
Cc1cccc(OCC(=O)Nc2cccc(C(=O)Nc3ccccc3C(=O)O)c2)c1	1.1%	-29.1	?	·	5.62µM*	16.1%
COc1ccc(NC(=O)c2cc3ccc4c5ccccc5[nH]c4c3cc2O)cc1	·	·	·	·	4.0%	·
C/C(CCC(=O)OC[C@@H]1O[C@H](C#Cc2ccccc2)C=C[C@@H]1Oc1ccc(C)cc1)=N/O[C@@H](C)c1cn([C@H](CO)Cc2ccccc2)nn1	·	·	·	·	-5.8%[13.5 µM]	·
COc1ccc(CC(=O)Nc2cc(C)on2)cc1	-3.9%	?	-5.6%	-10.7	-0.3%	14.8%[38.3 µM]
Nc1nnc(-c2ccc(F)cc2)s1	-7.7%	17.7	-17.0%	-0.4	-9.1%	-6.2%[38.3 µM]
Cc1ccc(OCC(=O)NNC(=O)C(C)Sc2ncnc3sc(C)c(C)c23)cc1 (configuration not stated)	-2.3%	?	31.6µM*	-3.5[1.84 µM]	?	?
COc1ccccc1CCn1c(=O)c(-c2cc(F)cc(F)c2)nc2cncnc21	-6.8%	·	?	·	?	?
O=S(=O)(c1ccc2c(c1)OCCO2)N(Cc1ccc(F)cc1)Cc1nnc(-c2cccs2)o1	-2.5%	-26.1	4.47µM*	17.3	3.98µM*	16.1%[38.3 µM]
Cc1cc(C)cc(NC(=O)CSc2ccc(-c3ccco3)nn2)c1	2.0%	?	?	4.7	7.08µM*	12.7%
CCCCCC1OC1C/C=C\C/C=C\C/C=C\CCCC(=O)O (configuration not stated)	0.9%	·	-4.9%	·	-1.5%	-0.1%
CCCCCNS(=O)(=O)c1cc(C)ccc1OC	-0.7%	-10.3	-7.8%	·	-1.5%	5.5%
CC(C)C1=CC2=CCC3[C@@](C)(CCC[C@@]3(C)C(=O)O)C2CC1 (some centres not stated)	-0.7%	·	-6.9%	·	-11.7%	-1.6%
Cc1nc(N)sc1-c1csc(Nc2ccccn2)n1	-13.9%	9.2	-8.3%	2.6	?	-7.9%[38.3 µM]
N#Cc1c(-c2ccc(Br)cc2)cc(-c2cccnc2)nc1N	-1.6%	-11.1	-10.6%	·	2.3%	22.4µM*
Cn1c(=O)[nH]c(=O)c2c1nc(CN1CCN(c3ccccc3F)CC1)n2CCCc1ccccc1	-4.9%	?	7.4%	-1.8	3.16µM*	8.4%
O=C(C1CCCN(S(=O)(=O)c2cccc3nonc23)C1)N1CCN(c2cccc(C(F)(F)F)c2)CC1 (configuration not stated)	·	·	·	-1.7	·	·
Cc1ccc(/C(O)=C2/C(=O)C(=O)N(CCN3CCOCC3)C2c2ccccn2)cc1 (configuration not stated)	-9.6%	-18.7	-6.4%	1.2	?	19.4%[38.3 µM]
NC(=O)N[C@H]1NC(=O)NC1=O	5.1%[25.6 µM]	·	-4.3%	-5.3[20.6 µM]	6.9%[20.9 µM]	2.2%
